Drawing on PubChem BioAssay (NCI), this text covers growth for 9 compounds.

This is part of a sample that, as a whole, favours compounds with a hit. Of some 83,000 tested, about 20% had one in any assay.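 How to read the values: 0–100, growth inhibition (40 = 60% inhibited); 0, no net growth; -100 to 0, cell death (-40 = 40% of starting cells died; -100 = all dead).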 A number with no mark means an inactive call. Activity calls are given as the source filed them. The calls were made as follows: active = growth percent below 10; inactive = the rest.

What all share (test): NCI-60 one-dose screen, 48 h (100 = growth as untreated, 0 = no growth, -100 = all killed)
In one test the test system is SK-MEL-2 melanoma. The note with it: 10 µM unless noted.
For a further test, the system named is EKVX NSCLC. The following applies: 10 µM unless noted.
The next test deals with SN12C renal. The following applies: 10 µM unless noted.
A further test has as its system UO-31 renal. The following applies: 10 µM unless noted.
A further test relates to A498 renal. The following applies: 10 µM unless noted.
For a further test, the system named is CCRF-CEM leukemia. The following applies: 10 µM unless noted.
Another test relates to MOLT-4 leukemia. The following applies: 10 µM unless noted.
The test system of another test is SR leukemia. The following applies: 10 µM unless noted.
A further test relates to RPMI-8226 leukemia. The following applies: 10 µM unless noted.
The next test has as its system OVCAR-8 ovarian. The note with it: 10 µM unless noted.
For a further test, the system named is OVCAR-5 ovarian. The note with it: 10 µM unless noted.
A further test has as its system OVCAR-4 ovarian. The following applies: 10 µM unless noted.
A further test deals with SK-OV-3 ovarian. The note with it: 10 µM unless noted.
The subject of a further test is IGROV1 ovarian. The note with it: 10 µM unless noted.
For the next test, the system named is OVCAR-3 ovarian. The following applies: 10 µM unless noted.
A further test relates to HS 578T breast. The following applies: 10 µM unless noted.
A further test relates to TK-10 renal. The note with it: 10 µM unless noted.
The subject of the next test is ACHN renal. The following applies: 10 µM unless noted.
For the next test, the system named is CAKI-1 renal. The following applies: 10 µM.
In another test the test system is NCI/ADR-RES ovarian. The note with it: 10 µM unless noted.

As to `Cc1ncc(CO)c(C(=O)O)c1O`, the growth with SK-MEL-2 melanoma is 89.7%; in the test on EKVX NSCLC, 101%; with SN12C renal, 97.6%; in the test on UO-31 renal, 84.8%; in the test on A498 renal, 99.5%; with CCRF-CEM leukemia, 121%. The growth with MOLT-4 leukemia was 82.5%; in the test with SR leukemia it was 86.8%; with RPMI-8226 leukemia, 131%; in the test on OVCAR-8 ovarian it was 104%; in the test on OVCAR-5 ovarian it was 105%; with OVCAR-4 ovarian, 103%. Further, the growth in the test on SK-OV-3 ovarian is 104%; with IGROV1 ovarian, 107%; in the test with OVCAR-3 ovarian it was 94.8%; in the test on HS 578T breast it was 102%.
Consider `CC(=O)c1ccc2c(c1)C1C=CCC1[C@H](c1cc3c(cc1Br)OCO3)N2` (stereo partly drawn), for which the growth was 16.1% in the test on SK-MEL-2 melanoma; 34.9% in the test on EKVX NSCLC; 43.5% in the test with SN12C renal; 60.6% in the test on TK-10 renal; 38.6% with ACHN renal; 20.3% with CAKI-1 renal. Further, the growth in the test with A498 renal is 13.5%; with CCRF-CEM leukemia it was 4.69% (active); in the test with MOLT-4 leukemia, 7.5% (active); in the test on RPMI-8226 leukemia, 9.1% (active); with OVCAR-8 ovarian, 16.8%; in the test with OVCAR-5 ovarian, 34.7%. Also, the growth is 56.1% in the test with OVCAR-4 ovarian; 34.2% in the test with SK-OV-3 ovarian; 8.44% (active) in the test with OVCAR-3 ovarian; 7.06% (active) with HS 578T breast; 10.8% in the test with NCI/ADR-RES ovarian.
`OCc1cn(-c2ccc(Cl)cc2)nc1-c1ccc(O)cc1`: the growth is 95.8% in the test on SK-MEL-2 melanoma; 89.7% with EKVX NSCLC; 94.3% in the test on SN12C renal; 63.5% with UO-31 renal; 96.9% with A498 renal; 50.3% with CCRF-CEM leukemia. The growth is 53.6% in the test on MOLT-4 leukemia; 82.1% in the test with SR leukemia; 97.3% in the test on RPMI-8226 leukemia; 106% in the test on OVCAR-8 ovarian; 99.9% with OVCAR-5 ovarian; 91.6% with OVCAR-4 ovarian. Also, the growth in the test on SK-OV-3 ovarian was 105%; in the test on IGROV1 ovarian, 91.3%; in the test on OVCAR-3 ovarian, 108%; with HS 578T breast, 105%; in the test with NCI/ADR-RES ovarian it was 94.7%.
As for `CCCN1C(=O)CSC1=Nc1ccc2cc3ccc(N=C4SCC(=O)N4CCC)cc3nc2c1`, the growth was 38.1% with SK-MEL-2 melanoma; 33.8% with EKVX NSCLC; 75% in the test with SN12C renal; 56.8% in the test with TK-10 renal; 36.4% in the test with ACHN renal; 36% with CAKI-1 renal. The growth in the test with A498 renal is 63.4%; in the test with CCRF-CEM leukemia, 31%; in the test with MOLT-4 leukemia, -18.8% (active); with RPMI-8226 leukemia it was 1.65% (active); in the test on OVCAR-8 ovarian it was 37.2%; in the test with OVCAR-5 ovarian it was 89.2%. The growth in the test on OVCAR-4 ovarian was 15.3%; with SK-OV-3 ovarian, 74.5%; in the test on OVCAR-3 ovarian it was 51%; in the test with HS 578T breast it was 31.6%; with NCI/ADR-RES ovarian, 24.5%.
Take `Nc1nc(-c2cc3c(cc2Cl)NC(=O)/C3=C/c2ccc(Cl)cc2)cs1`: the growth in the test with SK-MEL-2 melanoma is 36.6%; with EKVX NSCLC it was 35.3%; in the test on SN12C renal, 48.8%; with UO-31 renal it was 54.3%; in the test on A498 renal, 74.8%; in the test on CCRF-CEM leukemia, 19%. Besides, the growth is 15.5% in the test on MOLT-4 leukemia; 13.8% in the test on SR leukemia; 31.9% with RPMI-8226 leukemia; 50.8% in the test with OVCAR-8 ovarian; 92% in the test with OVCAR-5 ovarian; 48.6% with OVCAR-4 ovarian. Besides, the growth in the test on SK-OV-3 ovarian is 71.8%; in the test on IGROV1 ovarian, 34.9%; with OVCAR-3 ovarian, 32.8%; in the test on HS 578T breast it was 48.1%.
On to `c1ccc([Se]CCCN2CCN(CCC[Se]c3ccccc3)CC2)cc1`, for which the growth in the test on SK-MEL-2 melanoma is 121%; in the test with EKVX NSCLC, 1.25% (active); with SN12C renal, 104%; in the test on TK-10 renal, 129%; with ACHN renal it was 100%; with CAKI-1 renal, -23.6% (active). Further, the growth is 116% in the test on A498 renal; 105% in the test on CCRF-CEM leukemia; 127% with MOLT-4 leukemia; 126% in the test on SR leukemia; 119% in the test with OVCAR-8 ovarian; 121% with OVCAR-5 ovarian. For the same compound, the growth was 101% in the test on OVCAR-4 ovarian; 113% in the test on SK-OV-3 ovarian; 103% in the test on IGROV1 ovarian; 116% in the test on OVCAR-3 ovarian; 110% with HS 578T breast; 101% in the test with NCI/ADR-RES ovarian.
Regarding `COc1ccccc1NC(=O)COc1ccc(/C=C2/Oc3cc4occc4c(OC)c3C2=O)cc1OC`, the growth in the test on SK-MEL-2 melanoma was 108%; with EKVX NSCLC, 99.2%; with SN12C renal it was 104%; in the test with UO-31 renal it was 99.9%; in the test on A498 renal it was 99%; in the test with CCRF-CEM leukemia it was 69.9%. Moreover, the growth with MOLT-4 leukemia is 83.4%; in the test on SR leukemia, 93.5%; with RPMI-8226 leukemia, 66.7%; in the test with OVCAR-8 ovarian, 85.4%; in the test with OVCAR-5 ovarian it was 111%; in the test on OVCAR-4 ovarian it was 112%. For the same compound, the growth in the test with SK-OV-3 ovarian was 110%; in the test on IGROV1 ovarian, 122%; in the test on OVCAR-3 ovarian, 105%; in the test with HS 578T breast it was 112%; in the test with NCI/ADR-RES ovarian, 90.8%.
On to `CCCCCCCCN(CCCCCCCC)CC(O)c1cc(-c2ccccc2)nc2ccc(OC)cc12` (stereo not drawn), for which the growth is 78.1% with SK-MEL-2 melanoma; 94.6% in the test with EKVX NSCLC; 39.9% in the test with SN12C renal; 42.4% in the test with UO-31 renal; 83.4% in the test with A498 renal; 4.59% (active) in the test with CCRF-CEM leukemia. The growth in the test on MOLT-4 leukemia is 9.81% (active); in the test on SR leukemia, 5.05% (active); in the test on RPMI-8226 leukemia, 1.99% (active); in the test with OVCAR-8 ovarian, 8.91% (active); in the test with OVCAR-5 ovarian, 101%; with OVCAR-4 ovarian, 78.4%. Also, the growth with SK-OV-3 ovarian was 103%; in the test on IGROV1 ovarian, 95.8%; in the test on OVCAR-3 ovarian it was 66.6%; with HS 578T breast, 99.1%; with NCI/ADR-RES ovarian it was 13.4%.
Consider `Cc1cccc[n+]1CCC[n+]1ccccc1C`, for which the growth was 100% in the test with SK-MEL-2 melanoma; 94.6% in the test with EKVX NSCLC; 101% with SN12C renal; 88% in the test with TK-10 renal; 109% with ACHN renal; 109% with A498 renal. The growth in the test with CCRF-CEM leukemia is 99.6%; in the test with MOLT-4 leukemia, 86.1%; with SR leukemia, 96.2%; with RPMI-8226 leukemia, 98.8%; with OVCAR-8 ovarian it was 105%; in the test on OVCAR-5 ovarian it was 109%. For the same compound, the growth with OVCAR-4 ovarian is 110%; in the test on SK-OV-3 ovarian it was 76.1%; in the test on IGROV1 ovarian, 107%; with OVCAR-3 ovarian it was 112%; with HS 578T breast, 109%; in the test on NCI/ADR-RES ovarian, 106%.
